Source: PubChem BioAssay (NCI)
The panel holds about 79,000 compounds, 15% with a hit somewhere; the sample as a whole holds those more often. Values without a mark were called inactive. No stated cut-off is given here; in the data, active means growth inhibition above about 70%; inactive means the rest.

Assay: NCI Yeast Anticancer Drug Screen. Data for the bub3 strain (AID 167)
Conditions: S. cerevisiae bub3 mutant strain, at 50.0 µM, active compounds read high
How it was run: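 Mutant yeast screening strain plus compound; vehicle-treated cultures serve as the 0% inhibition reference.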

Q: Which growth inhibition does the source give for `O=C(O)CNc1ncnc2[nH]ncc12` here?
A: -8.1%

Q: With `CCCCCCCC/C=C\CCCCCCCC(=O)OC` as the molecule, how does the growth inhibition read?
A: 44%

Q: With `NC(=O)/C(=C\c1ccncc1)c1cccc2ccccc12` as the molecule, how does the growth inhibition read?
A: -44%

Q: Which growth inhibition does the source give for `CC(=O)OCN(C)N=Nc1ccc(C(C)=O)cc1` here?
A: 20.9%

Q: Which growth inhibition does the source give for `CC(NC(=O)OCc1ccccc1)NC(=O)OC(C)(C)C` (stereo not given) here?
A: -14.6%

Q: With `N#CC1=C(N2CCCC2)NC(=O)CC1=O` as the molecule, how does the growth inhibition read?
A: 7.2%

Q: With `Cc1cc([NH-])c([NH-])cc1C.[Cl][Pt+2][Cl]` as the molecule, how does the growth inhibition read?
A: -6.4%

Q: For `CC(=O)CC(=O)Nc1cccc(C)c1`, which growth inhibition is on record?
A: 16.2%

Q: For `Cc1sc2c(c1C)C(=O)c1cccn1-2`, which growth inhibition is on record?
A: -13.9%

Q: Which growth inhibition does the source give for `O=C(O)CCC(C(=O)O)N1C(=O)C2C3CCC(C3)C2C1=O` (stereo not given) here?
A: -24.9%

Q: With `COC(=O)C(=O)c1c(C2CC2)[nH]c2[nH]n(-c3ccccc3)c(=O)c2c1=O` as the molecule, how does the growth inhibition read?
A: -1.1%

Q: With `CS(=O)(=O)OCC(O)C(O)C(OS(C)(=O)=O)C(O)COS(C)(=O)=O` (stereo not given) as the molecule, how does the growth inhibition read?
A: -8.55%

Q: With `O/N=C/c1ncccc1C1OCCO1` as the molecule, how does the growth inhibition read?
A: -6.7%

Q: With `NC(=S)SCCC(=O)N1CCCC1` as the molecule, how does the growth inhibition read?
A: -7.35%

Q: For `Cc1ccc(NC(=O)C(C)C)cc1`, which growth inhibition is on record?
A: -19.1%

Q: Which growth inhibition does the source give for `CN(C)NC(=O)Oc1ccc(Cl)cc1` here?
A: -33.3%

Q: Which growth inhibition does the source give for `CC(C)(C)C([O-])=C1C(=O)c2ccccc2C1=O.CC(C)(C)C([O-])=C1C(=O)c2ccccc2C1=O.CC[O-].CC[O-].[Ti+4]` here?
A: 59.2%

Q: For `C[n+]1cccc(C(=O)c2ccccc2)c1`, which growth inhibition is on record?
A: -0.55%

Q: With `CC(O[Si](C)(C)C(C)(C)C)[C@H](NC(=O)OCC(Cl)(Cl)Cl)C(=O)O` (stereo not given in full) as the molecule, how does the growth inhibition read?
A: -45%

Q: With `O=C1NCC2(CCCCCC2)O1` as the molecule, how does the growth inhibition read?
A: -3.9%

Q: Which growth inhibition does the source give for `COc1cc([N+](=O)[O-])ccc1NC(=O)C(Br)C(Br)C(=O)O` (stereo not given) here?
A: -0.35%

Q: For `COc1ccc2c(c1)OCCN(C)OC2c1cccc(Cl)c1` (stereo not given), which growth inhibition is on record?
A: 9.4%

Q: Which growth inhibition does the source give for `O=C(NC1CC1)c1ccccc1` here?
A: 1.85%

Q: With `Nc1ccn(CCC(COCc2ccccc2)COCc2ccccc2)c(=O)n1` as the molecule, how does the growth inhibition read?
A: -5.45%

Q: With `CC(=Nc1cccc2ccccc12)c1c(O)cc(C)oc1=O` as the molecule, how does the growth inhibition read?
A: 16.1%

Q: With `CCCO[C@@H]1[C@@H](OC(C)=O)[C@@H](OC(C)=O)C(C)(C)/C=C/[C@H](C)C(=O)[C@@]2(OC(C)=O)C[C@@](C)(OC(C)=O)[C@H](OC(C)=O)[C@@H]2[C@H]2OC(=O)CC[C@@]12OC(=O)c1ccccc1` as the molecule, how does the growth inhibition read?
A: -48.8%

Q: For `CC(=O)C1CCC2C3C=C(C)C4=CC(=O)CCC4(C)C3(F)C(=O)CC12C` (stereo not given), which growth inhibition is on record?
A: 14.2%

Q: Which growth inhibition does the source give for `Cc1[nH]c2cc([N+](=O)[O-])ccc2c1C` here?
A: 1.3%

Q: For `O=C(O)c1ccc2ccc(F)cc2c1Cc1ccccc1`, which growth inhibition is on record?
A: -1.4%

Q: Which growth inhibition does the source give for `C/C=C/C(=O)Nc1cc(Cl)ccc1C` here?
A: 9.4%

Q: For `O=C(O)c1cc(=O)[nH]c(SCc2ccc(Cl)cc2Cl)n1`, which growth inhibition is on record?
A: 9.6%

Q: With `OCC1OC(Nc2ccc(F)cc2)C(O)C1O` (stereo not given) as the molecule, how does the growth inhibition read?
A: -13.2%

Q: Which growth inhibition does the source give for `FC(F)(F)C(c1ccc(Cl)cc1)c1ccc(Cl)cc1` here?
A: 5.95%

Q: For `Cc1ccc(-n2c(=O)nc([O-])[n+]3ccccc23)cc1`, which growth inhibition is on record?
A: -3.75%

Q: With `COc1ccc(OCC(C)(C)O)cc1` as the molecule, how does the growth inhibition read?
A: -11.2%

Q: For `CS(=O)(=O)Oc1ncc(Cl)cc1Cl`, which growth inhibition is on record?
A: 1.35%

Q: For `O=S(=O)(Nc1ccccc1)c1cc(O)ccc1O`, which growth inhibition is on record?
A: -26.5%

Q: For `CCCC(=O)C(C)C(=O)CC` (stereo not given), which growth inhibition is on record?
A: -6.8%

Q: With `COc1ccccc1N=NNc1ccc(S(=O)(=O)NC(C)=O)cc1` as the molecule, how does the growth inhibition read?
A: -15%

Q: With `COC(=O)CCCCCCCCCCCCC1C=CCC1` (stereo not given) as the molecule, how does the growth inhibition read?
A: -5.85%

Assay: NCI Yeast Anticancer Drug Screen. Data for the mlh1 rad18 strain (AID 175)
Conditions: S. cerevisiae mlh1 rad18 strain growth inhibition; at 50.0 µM; active compounds read high
How it was run: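 Steps: expose repair-defective yeast to compound; measure growth; express inhibition against vehicle-treated controls.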

Q: With `O=C(O)CNc1ncnc2[nH]ncc12` as the molecule, how does the growth inhibition read?
A: 6%

Q: Which growth inhibition does the source give for `CCCCCCCC/C=C\CCCCCCCC(=O)OC` here?
A: 49%

Q: Which growth inhibition does the source give for `NC(=O)/C(=C\c1ccncc1)c1cccc2ccccc12` here?
A: -7.05%

Q: With `CC(=O)OCN(C)N=Nc1ccc(C(C)=O)cc1` as the molecule, how does the growth inhibition read?
A: 5.45%

Q: With `CC(NC(=O)OCc1ccccc1)NC(=O)OC(C)(C)C` (stereo not given) as the molecule, how does the growth inhibition read?
A: -26.8%

Q: Which growth inhibition does the source give for `N#CC1=C(N2CCCC2)NC(=O)CC1=O` here?
A: 1.4%

Q: For `Cc1cc([NH-])c([NH-])cc1C.[Cl][Pt+2][Cl]`, which growth inhibition is on record?
A: -25.9%

Q: For `CC(=O)CC(=O)Nc1cccc(C)c1`, which growth inhibition is on record?
A: -5.65%

Q: With `Cc1sc2c(c1C)C(=O)c1cccn1-2` as the molecule, how does the growth inhibition read?
A: -1%

Q: Which growth inhibition does the source give for `O=C(O)CCC(C(=O)O)N1C(=O)C2C3CCC(C3)C2C1=O` (stereo not given) here?
A: -5.45%

Q: For `COC(=O)C(=O)c1c(C2CC2)[nH]c2[nH]n(-c3ccccc3)c(=O)c2c1=O`, which growth inhibition is on record?
A: 3.6%

Q: Which growth inhibition does the source give for `CS(=O)(=O)OCC(O)C(O)C(OS(C)(=O)=O)C(O)COS(C)(=O)=O` (stereo not given) here?
A: 7.35%

Q: Which growth inhibition does the source give for `O/N=C/c1ncccc1C1OCCO1` here?
A: 14.7%

Q: Which growth inhibition does the source give for `NC(=S)SCCC(=O)N1CCCC1` here?
A: -1.7%

Q: Which growth inhibition does the source give for `Cc1ccc(NC(=O)C(C)C)cc1` here?
A: -21.2%

Q: For `CN(C)NC(=O)Oc1ccc(Cl)cc1`, which growth inhibition is on record?
A: 2.75%

Q: With `CC(C)(C)C([O-])=C1C(=O)c2ccccc2C1=O.CC(C)(C)C([O-])=C1C(=O)c2ccccc2C1=O.CC[O-].CC[O-].[Ti+4]` as the molecule, how does the growth inhibition read?
A: 46.2%

Q: With `C[n+]1cccc(C(=O)c2ccccc2)c1` as the molecule, how does the growth inhibition read?
A: 6.5%

Q: Which growth inhibition does the source give for `CC(O[Si](C)(C)C(C)(C)C)[C@H](NC(=O)OCC(Cl)(Cl)Cl)C(=O)O` (stereo not given in full) here?
A: -14.8%

Q: Which growth inhibition does the source give for `O=C1NCC2(CCCCCC2)O1` here?
A: 6.15%

Q: With `COc1cc([N+](=O)[O-])ccc1NC(=O)C(Br)C(Br)C(=O)O` (stereo not given) as the molecule, how does the growth inhibition read?
A: 16.4%

Q: Which growth inhibition does the source give for `COc1ccc2c(c1)OCCN(C)OC2c1cccc(Cl)c1` (stereo not given) here?
A: 6.7%

Q: Which growth inhibition does the source give for `O=C(NC1CC1)c1ccccc1` here?
A: -15.7%

Q: With `Nc1ccn(CCC(COCc2ccccc2)COCc2ccccc2)c(=O)n1` as the molecule, how does the growth inhibition read?
A: 5.75%

Q: Which growth inhibition does the source give for `CC(=Nc1cccc2ccccc12)c1c(O)cc(C)oc1=O` here?
A: 14.1%

Q: For `CCCO[C@@H]1[C@@H](OC(C)=O)[C@@H](OC(C)=O)C(C)(C)/C=C/[C@H](C)C(=O)[C@@]2(OC(C)=O)C[C@@](C)(OC(C)=O)[C@H](OC(C)=O)[C@@H]2[C@H]2OC(=O)CC[C@@]12OC(=O)c1ccccc1`, which growth inhibition is on record?
A: -29.1%

Q: For `CC(=O)C1CCC2C3C=C(C)C4=CC(=O)CCC4(C)C3(F)C(=O)CC12C` (stereo not given), which growth inhibition is on record?
A: 15.9%

Q: With `Cc1[nH]c2cc([N+](=O)[O-])ccc2c1C` as the molecule, how does the growth inhibition read?
A: -0.5%

Q: Which growth inhibition does the source give for `O=C(O)c1ccc2ccc(F)cc2c1Cc1ccccc1` here?
A: -16.5%

Q: For `C/C=C/C(=O)Nc1cc(Cl)ccc1C`, which growth inhibition is on record?
A: 5.55%

Q: Which growth inhibition does the source give for `O=C(O)c1cc(=O)[nH]c(SCc2ccc(Cl)cc2Cl)n1` here?
A: -1.35%

Q: For `OCC1OC(Nc2ccc(F)cc2)C(O)C1O` (stereo not given), which growth inhibition is on record?
A: 26.2%

Q: Which growth inhibition does the source give for `FC(F)(F)C(c1ccc(Cl)cc1)c1ccc(Cl)cc1` here?
A: 30.6%

Q: Which growth inhibition does the source give for `Cc1ccc(-n2c(=O)nc([O-])[n+]3ccccc23)cc1` here?
A: 6.65%

Q: Which growth inhibition does the source give for `COc1ccc(OCC(C)(C)O)cc1` here?
A: -2.55%

Q: Which growth inhibition does the source give for `CS(=O)(=O)Oc1ncc(Cl)cc1Cl` here?
A: -8.1%

Q: Which growth inhibition does the source give for `O=S(=O)(Nc1ccccc1)c1cc(O)ccc1O` here?
A: -9.85%

Q: For `CCCC(=O)C(C)C(=O)CC` (stereo not given), which growth inhibition is on record?
A: 0.5%

Q: With `COc1ccccc1N=NNc1ccc(S(=O)(=O)NC(C)=O)cc1` as the molecule, how does the growth inhibition read?
A: 0.55%

Q: With `COC(=O)CCCCCCCCCCCCC1C=CCC1` (stereo not given) as the molecule, how does the growth inhibition read?
A: 4.25%
